Source: PubChem
Sampled rows, rich in hits. Any-hit rate of the full collection: about 6.5%.
IL1B secr inh: qHTS for Inhibitors of Inflammasome Signaling: IL-1-beta AlphaLISA Primary Screen. THP-1 LPS/ATP IL-1B secretion, AlphaLISA, 16 h; stronger effect = lower value. activity change, % at 57.5 µM. hit rate 4.7% among 360,000; in the data active = activity change below about -50%; inconclusive = mostly about -30% to -49%
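Secreted IL-1B measured by AlphaLISA bead assay after 16 h compound exposure of THP-1 cells; compounds (final up to 57.5 uM) added 1 h before LPS (250 ng/mL) and ATP (1.25 mM) stimulation; lower signal means less secretion.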
HT1080 IDH1KD tx: qHTS for induction of synthetic lethality in tumor cells producing 2HG: qHTS for the HT-1080-IDH1KD cell line. HT-1080 IDH1 knockdown viability, ATP luminescence, 48 h. Potency, µM (titrated, usually from 46.1 µM), actives largely listed as cytotoxic. hit rate 2% among 360,000
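In this qHTS, HT-1080 cells depleted of IDH1 are exposed for 48 h at 37 °C to compound titrations. Toxicity is scored from CellTiter-Glo luminescence, with DMSO as full viability and medium alone as none.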
TGFb SMAD3 inh: qHTS for Inhibitors of TGF-b. HepG2 CAGA-GFP TGF-b/SMAD3 reporter, GFP fluorescence, 18 h; TGF-beta stimulated, 500 pg/mL final. hit rate 1.2% among 410,000. Potency, µM (titrated, usually from 46.1 µM), usual class: inhibitors; also: nearly all actives have a fitted effect of over 65% in size
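Per well, imaged GFP fluorescence of HEPG2 CAGA-GFP cells gives the signal; cells get compound, then TGF-beta (500 pg/mL final), 18 h at 37 degrees C; %Activity versus -TGF-beta and +DMSO controls.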
Giardia killer: Small Molecules that selectively kill Giardia lamblia: qHTS; activity change, % at 7.66 µM, hits read low; Giardia lamblia trophozoite viability; hit rate 0.15% among 340,000; AID 540267, 2011; in the data active = activity change below about -80%; inconclusive = between about -30% and that limit;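 also: parasites exposed to compound for two days anaerobically before the ATP read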
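Each well holds 100 Giardia trophozoites and compound. After two days (48 hrs) at 37 deg C in anaerobic conditions, ATP is quantified by luminescence.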
HT1080NT lethal: qHTS for induction of synthetic lethality in tumor cells producing 2HG: qHTS for the HT-1080-NT fibrosarcoma cell line; HT-1080-NT fibrosarcoma viability, CellTiter-Glo ATP luminescence, 48 h; Potency, µM (highest dose often 46.1 µM), hits mostly cytotoxic; hit rate 1.6% among 360,000;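 also: NT is the 2HG producing partner of a matched IDH1 knockdown line; nearly all actives have a fitted effect of over 55% in size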
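Read-out is CellTiter-Glo luminescence after 10 minutes at room temperature, following 48 hours' compound treatment of HT-1080-NT cells (750 cells/well, RPMI, 5% FBS, 37 degrees C).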
HepG2 tox: qHTS for Inhibitors of TGF-b: Cytotox Counterscreen. HepG2 CAGA-GFP viability, ATP luminescence, 18 h. Potency, µM (titrated, usually from 46.1 µM), hits mostly cytotoxic. hit rate 0.76% among 410,000
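CellTiter-Glo luminescence gave cytotoxicity after 18 hours at 37 degrees C. The cells were HepG2 CAGA-GFP in 1% FBS DMEM, stimulated with 500 pg/mL TGF-beta after compound addition. %Activity was normalised to no-cell wells (complete cell-killing) and DMSO (no toxicity), and curves were fitted and classified.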
Hits are given with their value; 0 = inactive; ? = inconclusive; - = not tested or not shown; [ ] = another dose, or the depositor's remark. Unless noted, calls follow the shape of the dose curve; as a rule, active = well fitted curve in the direction sought with a large enough effect; inconclusive = small, poorly fitted or top-dose-only effect, or another doubt; inactive = no such curve, though single readings can be large; an effect the other way counts as inactive or inconclusive.

SMILES	IL1B secr inh	HT1080 IDH1KD tx	TGFb SMAD3 inh	Giardia killer	HT1080NT lethal	HepG2 tox
O=[N+]([O-])c1cc(/C=N/NC(=S)Nc2ccccc2Cl)ccc1Cl	-86	?	0	0	?	0
O=C(Cc1cccc2ccccc12)N/N=C/c1ccc2cccc(O)c2n1	0	23µM	?	0	?	0
FC(F)(F)c1ccc(NC(=S)NCc2ccccc2)cc1	-62	?	?	0	?	0
COC(=O)Cn1cnc2c(Cl)nc(F)nc21	-90	0	0	0	0	0
CCc1ccc(NC(=O)C(CC)n2nnc(C(=O)OC)c2C(=O)OC)cc1 (stereo unspecified)	-	-	0	-	-	0
O=C(C[C@@H]1C[C@@H]2c3cc(NC(=O)C4CCOCC4)ccc3O[C@@H]2[C@H](CO)O1)NCc1ccccn1	0	0	0	-	0	0
CCCCC(=O)Nc1nnc(SCC(=O)NC2CCCC2)s1	0	0	0	0	0	0
Cc1cc(C)c(OCCCCNCc2ccccc2)c(Cl)c1	-86	13µM	?	0	16µM	11µM
C=CCn1c(SCC(=O)c2[nH]c(C)c(C(=O)OCC)c2C)nc2scc(-c3ccccc3)c2c1=O	0	0	0	0	0	0
N#Cc1c(NC(=S)NC(=O)C2CCCC2)sc2c1CCCCC2	-54	0	0	0	0	0
CC1=C(C(=O)OCCCBr)C(c2ccc3c(c2)OCO3)NC(=O)N1 (stereo unspecified)	0	0	0	0	0	0
CCOc1ccc(OCC)c(NC(=O)c2cc3ccccn3n2)c1	-	-	0	-	-	0
CCN(c1cccc2ccccc12)S(=O)(=O)c1ccc(Cl)nc1	-75.4	0	0	0	0	0
COC(=O)[C@H](Cc1ccccc1)NC(=O)N1CCCCCC1	0	0	0	0	0	0
COc1cc(/C=C/c2cc(C(F)(F)F)[nH]c(=O)n2)cc(OC)c1OC	-101	29µM	?	0	?	0
COc1cccc(NC2=C(Cl)C(=O)OC2OC(=O)c2ccco2)c1 (stereo unspecified)	?	0	0	0	?	0
O=[N+]([O-])c1cccc(NNS(=O)(=O)c2ccccc2F)c1	0	5.8µM	0	0	?	0
CCOC(=O)NC1(NCc2ccccc2)Oc2ccccc2O1	0	?	0	0	?	0
CN(/N=C/c1cccnc1)C1=NS(=O)(=O)c2ccccc21	0	0	0	0	0	0
CC(Sc1nnc(Cc2ccccc2)n1C)C(=O)NC1CC1 (stereo unspecified)	0	0	0	0	0[9.24 µM]	0
COC(=O)C1=CN(c2c(C)cc(C)cc2C)C(N)=C(C#N)C1c1ccccc1 (stereo unspecified)	0	0	-	-	0	-
CCOc1ccc(C(=O)CC(C(=O)O)N2CCN(Cc3ccccc3)CC2)cc1 (stereo unspecified)	0	0	0	0	0	0
CC1(C)CC(=O)C2=C(C1)OC(N)=C(C#N)C2C#Cc1ccccc1 (stereo unspecified)	-96	?	?	0	?	0
CCN1CCN(C(=O)C(C)Sc2nc3nc(C)cc(C)n3n2)CC1 (stereo unspecified)	-51.4	0	0	0	0	0
CCN(CCCNC(=O)c1cc2c(-c3cccc(OC)c3)nn(C)c2s1)Cc1ccccc1	-84	?	0	0	?	0
COc1ccccc1CNC(=O)Cn1nc(C(F)(F)F)cc1C	0	0	0	0	0	0
Cc1ccc(NC(C)C(=O)N/N=C/c2ccc([N+](=O)[O-])s2)cc1 (stereo unspecified)	?	?	?	-84	?	0
Cc1[nH]nc2c1C(c1cccs1)C(C#N)=C(N)O2 (stereo unspecified)	?	?	0	0	0	0
OCCC1CN(Cc2cnc(-c3cccc4ccccc34)nc2)CCN1C1CCCCC1 (stereo unspecified)	0	0	0	0	0	0
